# Experimental data reported in PubChem BioAssay AID1745849 (National Center for Advancing Translational Sciences (NCATS), 2022).
# The campaign covered roughly 2,100 compounds. About 320 (15%) were called active. Inconclusive results (about 52%) are left out. Calls follow the shape of the dose curve; as a rule, active = well fitted cell-killing curve with a large enough effect; inconclusive = small, poorly fitted or top-dose-only effect, or effect the other way; inactive = flat fitted curve, though single readings scatter. The list shows a part of the results. Entries that show only a call come without a potency.
# Assay: Viability Counterscreen for CMV-Luciferase Assay of Inhibitors of ATXN expression; also: nearly all actives have a fitted effect of over 55% in size
# Conditions: HEK-293 CMV-luciferase cells viability, protease fluorescence, 24 h
# Procedure, shortened: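 Luminescence read-out: SteadyGlo added, 5 min RT, measured in CMV-luciferase HEK-293 cells after 24 hr compound treatment (several concentrations). Viability counterscreen: 25 uM Gly-Phe-7-amino-4-trifluoromethylcoumarin, 30 min at 37 degree C, fluorescence ex 405/em 540 nm.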
# Potency is read from the fitted curve at half-maximal effect.
row,SMILES,Potency
1,CCOC(=O)COc1ccc(Br)cc1/C=C/c1[nH]c(=O)[nH]c(=O)c1[N+](=O)[O-],inactive
2,CN1C(=O)/C(=C/c2ccccc2F)Sc2ccc(C(=O)N3CCCC3)cc21,inactive
3,Cc1nn(-c2ccccc2)c2nc(-c3cccs3)cc(C(=O)NN)c12,inactive
4,Cc1[nH]c(=O)c(C(=O)/C=C/c2ccccc2)c2c1CCCC2,11.2 µM (active)
5,COc1ccc2nc(NC(=O)C3CCN(S(=O)(=O)c4cccs4)CC3)sc2c1,inactive
6,COC(=O)c1ccccc1S(=O)(=O)NNC(=O)Nc1ccccc1,inactive
7,O=C(Nc1nonc1-c1ccc(Cl)cc1)c1ccccc1,inactive
8,COC(=O)c1c(NC(=O)/C=C/C(=O)O)sc(C)c1-c1ccc(C(C)C)cc1,20 µM (active)
9,O=C(Nc1nc(-c2ccccn2)cs1)c1ccccc1-n1cnnn1,7.94 µM (active)
10,CC(=O)c1cccc(NC(=O)c2cccc3c(-c4cccc(C(N)=O)c4)coc23)c1,11.2 µM (active)
11,Cc1ccc(S(=O)(=O)/N=C(\Sc2ccccc2)c2ccccc2)cc1,15.8 µM (active)
12,COc1ccc(C)cc1NC(=O)CSc1ccc(-c2ccccn2)nn1,12.6 µM (active)
13,O=c1oc2ccccc2c(O)c1Cc1cc(Cl)c2cccnc2c1O,inactive
14,CC(=O)c1cccc(-c2ccnc3c2CC(C(=O)Nc2ccc(F)c(Cl)c2)O3)c1 (stereo not drawn),inactive
15,CCCc1nc(NC2CCCCC2)c(C#N)c2c1COC(C)(C)C2,inactive
16,Cc1cc(Cl)c(C(=O)Nc2cccc(C(F)(F)F)c2)c(C)n1,inactive
17,COc1cccc(/C=N/Nc2nc3ccccc3n3cnnc23)c1O,inactive
18,CC(C)Nc1nc(NC(C)C)nc(N(C#N)CCOc2ccc(Cl)cc2Cl)n1,inactive
19,CCCC(=O)OC/C(O)=C(\C#N)c1nc2ccccc2[nH]1,inactive
20,Cc1ccc(S(=O)(=O)c2nc(NCc3ccc4c(c3)OCO4)sc2Cl)cc1,inactive
21,CCOC(=O)c1cnc(-n2nc(C)cc2C)nc1NC1CCCC1,inactive
22,Cc1nc2ncnn2c(N2CCN(c3cccc(C(F)(F)F)c3)CC2)c1C,inactive
23,Cc1cccc(/C=N/NC(=O)c2cccc(Cl)c2)n1,inactive
24,CCOc1ccc(CCNC(=O)c2ccc(OCc3c(C)noc3C)cc2)cc1OCC,inactive
25,O=C(CN1c2cccc3cccc(c23)S1(=O)=O)NCc1ccc(Cl)cc1,inactive
26,CCN1C(=O)/C(=C/c2nc3ccccc3c(=O)n2-c2ccccc2)c2ccccc21,12.6 µM (active)
27,CC[n+]1c(C=C2C=C(C)OC(C)=C2)sc2ccccc21,14.1 µM (active)
28,CN(C)CCCN(C(=O)c1ccc(S(=O)(=O)N2CCCC2)cc1)c1nc2ccc(Br)cc2s1,31.6 µM (active)
